Our source for the binding signal values is article PMC7862700, “An all-to-all approach to the identification of sequence-specific readers for epigenetic DNA modifications on cytosine”.

Common to all, as to experiment: DAPPL (digital affinity profiling via proximity ligation, sequencing); 10 mM Tris-HCl pH 7.5, 50 mM NaCl, 1 mM DTT, 4% glycerol, room temperature, 30 min; GST-TFs on glutathione beads, 16-mer random dsDNA library, 0.1% formaldehyde crosslink after washing; high values mean tight binding
Experiment [1] concerns the target T1, FEV (Homo sapiens, UniProt Q99581 1-238).
T1 sequence: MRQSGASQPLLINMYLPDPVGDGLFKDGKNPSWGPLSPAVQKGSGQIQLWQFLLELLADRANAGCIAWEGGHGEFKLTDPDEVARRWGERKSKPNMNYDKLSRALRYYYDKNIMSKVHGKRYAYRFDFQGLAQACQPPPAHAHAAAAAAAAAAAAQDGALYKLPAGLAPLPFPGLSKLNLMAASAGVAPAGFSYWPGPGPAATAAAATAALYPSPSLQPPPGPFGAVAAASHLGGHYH
The following applies: protein: recombinant; tags: N-terminal GST; dsDNA, one strand shown. An outline of the steps:
(§1)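 Binding signal is given per hexamer as its read frequency for a factor divided by its frequency in the tag-only sample. GST-fused human transcription factors were expressed in yeast, captured on glutathione beads, barcoded with DNA and pooled with that sample, then incubated with 200 nmole of a 16-mer random double-stranded DNA library in Tris/NaCl/DTT/glycerol buffer for 30 min at room temperature. The pools were then washed, crosslinked, proximity-ligated, amplified by PCR and sequenced on an Illumina NextSeq500.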

The target in experiment [2] is ETV5 (Homo sapiens, UniProt P41161 1-510). To be noted: protein: recombinant; tags: N-terminal GST; dsDNA, one strand shown. An outline of the steps:
as §1

In experiment [3] the target is HSF1 (Homo sapiens, UniProt Q00613 1-529). The following applies: protein: recombinant; tags: N-terminal GST; chain copies: 3; dsDNA, one strand shown. In a few lines: as §1
Experiment [4] addresses T2, SPIC (Homo sapiens, UniProt Q8N5J4 1-248).
T2 sequence: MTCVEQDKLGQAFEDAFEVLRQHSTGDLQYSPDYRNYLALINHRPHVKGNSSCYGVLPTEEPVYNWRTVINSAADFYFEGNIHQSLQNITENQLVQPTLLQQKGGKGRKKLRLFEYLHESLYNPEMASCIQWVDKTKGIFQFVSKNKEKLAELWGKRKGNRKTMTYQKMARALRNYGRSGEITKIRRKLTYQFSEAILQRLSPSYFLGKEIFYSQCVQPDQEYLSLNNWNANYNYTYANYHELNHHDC
The following applies: protein: recombinant; tags: N-terminal GST; dsDNA, one strand shown. An outline of the steps:
as §1

In experiment [5] the target is ELF4 (Homo sapiens, UniProt Q99607 1-663). To be noted: protein: recombinant; tags: N-terminal GST; dsDNA, one strand shown. In a few lines:
as §1

Experiment [6] addresses T3, ELK4 (Homo sapiens, UniProt P28324-2 1-405).
T3 sequence: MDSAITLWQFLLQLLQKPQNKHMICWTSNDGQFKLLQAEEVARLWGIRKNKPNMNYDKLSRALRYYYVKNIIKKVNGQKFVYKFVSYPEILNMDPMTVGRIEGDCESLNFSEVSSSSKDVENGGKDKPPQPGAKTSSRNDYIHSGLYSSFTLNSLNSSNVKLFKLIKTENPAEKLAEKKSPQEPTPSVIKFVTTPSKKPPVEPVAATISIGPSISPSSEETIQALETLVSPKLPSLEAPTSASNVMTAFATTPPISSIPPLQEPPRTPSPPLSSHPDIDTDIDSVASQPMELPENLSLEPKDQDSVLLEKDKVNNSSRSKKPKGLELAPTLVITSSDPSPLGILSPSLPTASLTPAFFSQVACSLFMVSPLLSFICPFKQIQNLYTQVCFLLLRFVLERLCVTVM
To be noted: protein: recombinant; tags: N-terminal GST; dsDNA, one strand shown. An outline of the steps:
as §1

The target in experiment [7] is T4, ETV2 (Homo sapiens, UniProt O00321 1-342).
T4 sequence: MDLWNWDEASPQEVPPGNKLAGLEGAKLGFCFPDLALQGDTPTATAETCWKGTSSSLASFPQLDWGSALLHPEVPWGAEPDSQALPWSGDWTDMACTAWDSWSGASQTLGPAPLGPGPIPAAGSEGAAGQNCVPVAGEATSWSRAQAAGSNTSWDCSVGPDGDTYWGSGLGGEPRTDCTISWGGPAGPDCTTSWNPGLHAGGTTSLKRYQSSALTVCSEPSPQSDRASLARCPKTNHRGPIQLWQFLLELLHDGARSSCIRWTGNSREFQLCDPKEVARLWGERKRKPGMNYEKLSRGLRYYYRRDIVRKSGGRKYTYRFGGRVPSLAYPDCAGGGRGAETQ
To be noted: protein: recombinant; tags: N-terminal GST; dsDNA, one strand shown. An outline of the steps:
as §1

The target in experiment [8] is T5, ELF3 (Homo sapiens, UniProt P78545 1-371).
T5 sequence: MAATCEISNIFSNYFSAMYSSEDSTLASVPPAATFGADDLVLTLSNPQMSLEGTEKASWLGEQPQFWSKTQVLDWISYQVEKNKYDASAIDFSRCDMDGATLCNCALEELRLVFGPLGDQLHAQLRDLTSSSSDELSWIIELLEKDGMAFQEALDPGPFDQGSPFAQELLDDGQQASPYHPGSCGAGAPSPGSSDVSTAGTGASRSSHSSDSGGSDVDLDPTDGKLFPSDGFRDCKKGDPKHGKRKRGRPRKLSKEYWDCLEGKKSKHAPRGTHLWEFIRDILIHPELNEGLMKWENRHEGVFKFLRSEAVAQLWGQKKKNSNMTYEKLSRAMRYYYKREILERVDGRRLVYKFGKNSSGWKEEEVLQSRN
The following applies: protein: recombinant; tags: N-terminal GST; dsDNA, one strand shown. In a few lines:
as §1

Experiment [9] has as its target CRX (Homo sapiens, UniProt O43186 1-299). The following applies: protein: recombinant; tags: N-terminal GST; dsDNA, one strand shown. An outline of the steps: as §1
Experiment [10] deals with ETV1 (Homo sapiens, UniProt P50549 1-477). The following applies: protein: recombinant; tags: N-terminal GST; dsDNA, one strand shown. An outline of the steps:
as §1

For experiment [11], the target named is T6, ERF (Homo sapiens, UniProt P50548 1-548).
T6 sequence: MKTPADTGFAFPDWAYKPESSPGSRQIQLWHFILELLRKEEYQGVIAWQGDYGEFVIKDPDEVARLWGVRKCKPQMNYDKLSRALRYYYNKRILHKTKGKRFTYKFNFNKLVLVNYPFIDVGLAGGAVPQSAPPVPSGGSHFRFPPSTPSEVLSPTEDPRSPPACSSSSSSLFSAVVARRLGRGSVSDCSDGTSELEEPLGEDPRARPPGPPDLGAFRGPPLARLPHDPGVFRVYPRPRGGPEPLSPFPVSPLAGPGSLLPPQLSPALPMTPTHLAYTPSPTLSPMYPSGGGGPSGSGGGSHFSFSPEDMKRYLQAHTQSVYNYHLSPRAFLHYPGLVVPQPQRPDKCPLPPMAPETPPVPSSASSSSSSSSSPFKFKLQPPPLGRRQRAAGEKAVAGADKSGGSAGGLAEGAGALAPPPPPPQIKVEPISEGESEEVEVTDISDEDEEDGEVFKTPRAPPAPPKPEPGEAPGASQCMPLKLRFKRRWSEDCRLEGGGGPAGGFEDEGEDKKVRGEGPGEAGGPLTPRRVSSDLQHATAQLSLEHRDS
To be noted: protein: recombinant; tags: N-terminal GST; dsDNA, one strand shown. In a few lines: as §1

Experiment [12] concerns the target T7, ETV3L (Homo sapiens, UniProt Q6ZN32 1-361).
T7 sequence: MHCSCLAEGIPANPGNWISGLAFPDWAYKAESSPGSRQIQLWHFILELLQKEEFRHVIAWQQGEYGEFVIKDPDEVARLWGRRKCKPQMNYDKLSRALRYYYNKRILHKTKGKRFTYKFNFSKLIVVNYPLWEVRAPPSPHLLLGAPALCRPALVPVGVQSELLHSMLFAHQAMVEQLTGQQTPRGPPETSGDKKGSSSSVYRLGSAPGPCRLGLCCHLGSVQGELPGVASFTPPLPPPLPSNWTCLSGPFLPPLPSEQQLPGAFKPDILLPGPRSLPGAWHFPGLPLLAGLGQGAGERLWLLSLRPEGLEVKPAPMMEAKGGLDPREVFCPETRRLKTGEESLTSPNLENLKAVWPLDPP
To be noted: protein: recombinant; tags: N-terminal GST; dsDNA, one strand shown. An outline of the steps:
as §1

The target in experiment [13] is T8, ETS2 (Homo sapiens, UniProt P15036 1-469).
T8 sequence: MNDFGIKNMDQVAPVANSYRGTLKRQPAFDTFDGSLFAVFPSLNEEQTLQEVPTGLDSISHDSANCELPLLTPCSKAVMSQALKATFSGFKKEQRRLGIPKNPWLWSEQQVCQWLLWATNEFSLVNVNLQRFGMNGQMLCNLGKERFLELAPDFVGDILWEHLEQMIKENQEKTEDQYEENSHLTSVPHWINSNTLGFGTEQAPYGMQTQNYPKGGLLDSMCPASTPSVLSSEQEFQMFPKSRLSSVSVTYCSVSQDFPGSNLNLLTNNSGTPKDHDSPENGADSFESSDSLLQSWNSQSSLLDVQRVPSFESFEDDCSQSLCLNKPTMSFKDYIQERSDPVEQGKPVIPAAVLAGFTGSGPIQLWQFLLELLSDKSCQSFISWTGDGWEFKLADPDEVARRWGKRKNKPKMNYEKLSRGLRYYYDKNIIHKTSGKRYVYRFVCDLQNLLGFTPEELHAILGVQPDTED
To be noted: protein: recombinant; tags: N-terminal GST; dsDNA, one strand shown. In a few lines: as §1

In experiment [14] the target is T9, SPDEF (Homo sapiens, UniProt O95238 1-335).
T9 sequence: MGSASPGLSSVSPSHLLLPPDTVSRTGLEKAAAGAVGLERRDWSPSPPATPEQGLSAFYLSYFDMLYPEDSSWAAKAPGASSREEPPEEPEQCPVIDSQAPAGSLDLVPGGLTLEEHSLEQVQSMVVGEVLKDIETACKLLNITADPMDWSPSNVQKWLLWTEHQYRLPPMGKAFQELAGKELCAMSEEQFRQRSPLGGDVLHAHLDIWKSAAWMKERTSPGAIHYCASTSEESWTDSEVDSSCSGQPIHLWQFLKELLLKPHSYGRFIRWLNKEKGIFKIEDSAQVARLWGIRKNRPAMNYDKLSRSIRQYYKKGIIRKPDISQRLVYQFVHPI
To be noted: protein: recombinant; tags: N-terminal GST; dsDNA, one strand shown. In a few lines:
as §1

Experiment [15] addresses T10, ETV7 (Homo sapiens, UniProt Q9Y603 1-341).
T10 sequence: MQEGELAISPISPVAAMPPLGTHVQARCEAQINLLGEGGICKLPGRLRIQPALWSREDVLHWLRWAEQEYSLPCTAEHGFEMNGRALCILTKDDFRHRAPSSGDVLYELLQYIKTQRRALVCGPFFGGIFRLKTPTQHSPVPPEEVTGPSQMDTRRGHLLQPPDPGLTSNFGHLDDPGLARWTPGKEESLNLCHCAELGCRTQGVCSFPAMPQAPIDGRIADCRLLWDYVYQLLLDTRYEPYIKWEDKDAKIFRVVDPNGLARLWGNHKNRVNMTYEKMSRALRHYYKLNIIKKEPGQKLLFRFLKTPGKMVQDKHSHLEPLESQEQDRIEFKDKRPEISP
To be noted: protein: recombinant; tags: N-terminal GST; dsDNA, one strand shown. In a few lines: as §1

Experiment [16] addresses T11, ELF5 (Homo sapiens, UniProt Q9UKW6-2 1-255).
T11 sequence: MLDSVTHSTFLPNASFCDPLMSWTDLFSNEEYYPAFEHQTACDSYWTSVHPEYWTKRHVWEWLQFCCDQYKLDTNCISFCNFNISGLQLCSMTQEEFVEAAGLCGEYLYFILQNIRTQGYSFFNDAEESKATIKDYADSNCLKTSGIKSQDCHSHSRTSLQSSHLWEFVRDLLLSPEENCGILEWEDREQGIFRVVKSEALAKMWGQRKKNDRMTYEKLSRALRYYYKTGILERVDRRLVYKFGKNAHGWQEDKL
The following applies: protein: recombinant; tags: N-terminal GST; dsDNA, one strand shown. An outline of the steps: as §1

The target in experiment [17] is T12, ETV3 (Homo sapiens, UniProt P41162-2 1-143).
T12 sequence: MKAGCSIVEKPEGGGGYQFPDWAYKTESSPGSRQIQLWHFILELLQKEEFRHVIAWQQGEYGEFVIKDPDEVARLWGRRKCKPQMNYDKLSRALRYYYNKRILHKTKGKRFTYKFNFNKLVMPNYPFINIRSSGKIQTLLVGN
To be noted: protein: recombinant; tags: N-terminal GST; dsDNA, one strand shown. In a few lines:
as §1

For experiment [18], the target named is ETV6 (Homo sapiens, UniProt P41212 1-452). To be noted: protein: recombinant; tags: N-terminal GST; dsDNA, one strand shown. In a few lines: as §1
ETV6, sequence (P41212 whole entry): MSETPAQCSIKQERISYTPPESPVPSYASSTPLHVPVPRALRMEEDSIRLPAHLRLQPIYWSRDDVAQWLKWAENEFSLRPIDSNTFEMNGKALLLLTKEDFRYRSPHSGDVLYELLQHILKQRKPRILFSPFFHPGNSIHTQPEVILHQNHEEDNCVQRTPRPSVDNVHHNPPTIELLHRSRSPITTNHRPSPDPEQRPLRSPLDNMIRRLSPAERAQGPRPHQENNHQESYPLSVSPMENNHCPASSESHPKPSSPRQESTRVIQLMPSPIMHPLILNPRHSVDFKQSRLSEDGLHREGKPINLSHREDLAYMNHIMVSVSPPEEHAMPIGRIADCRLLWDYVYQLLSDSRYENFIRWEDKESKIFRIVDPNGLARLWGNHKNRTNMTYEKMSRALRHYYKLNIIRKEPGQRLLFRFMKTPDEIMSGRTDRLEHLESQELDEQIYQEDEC

ETV5, sequence (P41161 whole entry): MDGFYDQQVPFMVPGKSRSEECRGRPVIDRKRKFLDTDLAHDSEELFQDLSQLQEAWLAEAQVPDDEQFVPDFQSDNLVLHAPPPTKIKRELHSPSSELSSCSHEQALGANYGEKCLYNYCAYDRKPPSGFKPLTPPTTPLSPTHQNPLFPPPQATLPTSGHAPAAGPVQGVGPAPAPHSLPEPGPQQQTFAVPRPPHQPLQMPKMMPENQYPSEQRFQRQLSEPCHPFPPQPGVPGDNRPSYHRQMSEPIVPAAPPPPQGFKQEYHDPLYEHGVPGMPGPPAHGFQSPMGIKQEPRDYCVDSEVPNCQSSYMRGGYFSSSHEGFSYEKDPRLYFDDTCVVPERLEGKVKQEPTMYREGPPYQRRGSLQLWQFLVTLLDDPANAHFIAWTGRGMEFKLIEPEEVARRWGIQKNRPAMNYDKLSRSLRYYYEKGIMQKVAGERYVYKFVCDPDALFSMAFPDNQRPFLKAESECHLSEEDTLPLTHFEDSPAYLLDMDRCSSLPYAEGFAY
ETV1, sequence (P50549 whole entry): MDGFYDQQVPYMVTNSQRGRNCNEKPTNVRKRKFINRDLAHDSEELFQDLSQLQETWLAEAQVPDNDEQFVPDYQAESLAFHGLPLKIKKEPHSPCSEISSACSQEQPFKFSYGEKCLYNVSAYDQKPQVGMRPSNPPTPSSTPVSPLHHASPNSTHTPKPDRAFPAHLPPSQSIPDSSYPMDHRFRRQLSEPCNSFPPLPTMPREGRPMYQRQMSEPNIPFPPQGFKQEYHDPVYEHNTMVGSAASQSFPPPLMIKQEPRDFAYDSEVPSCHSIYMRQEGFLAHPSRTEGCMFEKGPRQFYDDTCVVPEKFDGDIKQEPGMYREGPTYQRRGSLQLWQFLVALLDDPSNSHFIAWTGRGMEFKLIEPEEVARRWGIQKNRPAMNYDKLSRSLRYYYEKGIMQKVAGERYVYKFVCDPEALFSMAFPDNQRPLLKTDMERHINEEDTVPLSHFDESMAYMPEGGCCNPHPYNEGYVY
ELF4, sequence (Q99607 whole entry): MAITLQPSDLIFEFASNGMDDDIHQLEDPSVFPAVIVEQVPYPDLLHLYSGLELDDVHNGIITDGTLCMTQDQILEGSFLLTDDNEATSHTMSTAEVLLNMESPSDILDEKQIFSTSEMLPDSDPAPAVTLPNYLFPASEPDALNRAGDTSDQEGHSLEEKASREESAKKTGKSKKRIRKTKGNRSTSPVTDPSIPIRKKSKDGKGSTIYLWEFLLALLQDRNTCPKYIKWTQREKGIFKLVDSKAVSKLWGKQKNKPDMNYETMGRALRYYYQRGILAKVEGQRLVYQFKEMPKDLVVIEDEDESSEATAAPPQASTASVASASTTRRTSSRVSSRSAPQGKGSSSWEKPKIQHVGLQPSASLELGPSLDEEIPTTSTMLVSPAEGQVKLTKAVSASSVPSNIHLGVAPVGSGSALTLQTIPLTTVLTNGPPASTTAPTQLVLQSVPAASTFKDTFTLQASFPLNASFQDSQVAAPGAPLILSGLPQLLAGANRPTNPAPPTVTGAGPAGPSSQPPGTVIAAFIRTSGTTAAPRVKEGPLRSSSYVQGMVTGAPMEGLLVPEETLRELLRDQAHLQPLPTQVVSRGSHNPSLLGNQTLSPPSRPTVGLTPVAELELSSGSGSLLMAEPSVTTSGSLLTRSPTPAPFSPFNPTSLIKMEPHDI
HSF1, sequence (Q00613 whole entry): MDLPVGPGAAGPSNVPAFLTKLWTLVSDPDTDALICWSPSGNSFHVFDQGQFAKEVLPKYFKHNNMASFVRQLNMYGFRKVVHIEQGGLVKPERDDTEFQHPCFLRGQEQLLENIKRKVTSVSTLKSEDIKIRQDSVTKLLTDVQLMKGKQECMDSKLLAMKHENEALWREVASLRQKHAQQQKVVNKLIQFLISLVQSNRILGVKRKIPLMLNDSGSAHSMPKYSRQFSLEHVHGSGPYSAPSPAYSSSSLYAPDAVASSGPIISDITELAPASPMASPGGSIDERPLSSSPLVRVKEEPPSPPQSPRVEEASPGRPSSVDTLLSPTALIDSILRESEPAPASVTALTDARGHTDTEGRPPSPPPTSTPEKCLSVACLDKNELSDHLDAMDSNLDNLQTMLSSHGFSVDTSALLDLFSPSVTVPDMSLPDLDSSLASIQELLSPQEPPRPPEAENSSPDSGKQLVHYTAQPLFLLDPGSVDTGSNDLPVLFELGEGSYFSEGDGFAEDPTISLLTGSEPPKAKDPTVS
CRX, sequence (O43186 whole entry): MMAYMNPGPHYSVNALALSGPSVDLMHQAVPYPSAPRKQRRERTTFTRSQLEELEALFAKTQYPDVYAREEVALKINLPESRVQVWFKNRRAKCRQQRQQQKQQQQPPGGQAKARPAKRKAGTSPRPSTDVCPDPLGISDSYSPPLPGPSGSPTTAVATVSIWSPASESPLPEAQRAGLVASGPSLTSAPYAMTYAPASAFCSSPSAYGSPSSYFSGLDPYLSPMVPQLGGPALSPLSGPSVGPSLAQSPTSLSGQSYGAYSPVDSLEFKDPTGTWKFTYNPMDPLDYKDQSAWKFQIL

Turning to TTGCCT, the binding signal was 1.19 fold enrichment (6-mer frequency, TF over GST control) in experiment [1]; 1.22 fold enrichment (6-mer frequency, TF over GST control) in [2]; 1.13 fold enrichment (6-mer frequency, TF over GST control) in experiment [3]; 1.42 fold enrichment (6-mer frequency, TF over GST control) in experiment [4]; 1.29 fold enrichment (6-mer frequency, TF over GST control) in experiment [5]; 1.2 fold enrichment (6-mer frequency, TF over GST control) in [6]. For the same sequence, the binding signal was 1.19 fold enrichment (6-mer frequency, TF over GST control) in experiment [7]; 1.42 fold enrichment (6-mer frequency, TF over GST control) in experiment [8]; 1.16 fold enrichment (6-mer frequency, TF over GST control) in [9]; 1.37 fold enrichment (6-mer frequency, TF over GST control) in experiment [10]; 1.18 fold enrichment (6-mer frequency, TF over GST control) in experiment [11]; 1.34 fold enrichment (6-mer frequency, TF over GST control) in [12]. The binding signal in [13] is 1.24 fold enrichment (6-mer frequency, TF over GST control); in experiment [14], 1.18 fold enrichment (6-mer frequency, TF over GST control); in experiment [15], 1.23 fold enrichment (6-mer frequency, TF over GST control); in experiment [16], 1.19 fold enrichment (6-mer frequency, TF over GST control); in experiment [17], 1.14 fold enrichment (6-mer frequency, TF over GST control); in experiment [18], 1.1 fold enrichment (6-mer frequency, TF over GST control).
